Source: PubChem (National Center for Advancing Translational Sciences (NCATS))
TDP1 block – inhibitors of human tyrosyl-DNA phosphodiesterase TDP1 | Q9NUW8 | recombinant TDP1, AlphaScreen DNA substrate cleavage | Potency, µM (top dose mostly 130 µM), inactives show at the highest dose activity change, negative = inhibition, actives largely listed as inhibitors | 350,000 compounds, 0.28% hits; also: potency is read from the fitted curve at half-maximal effect; % is scaled to controls: 0 for no effect and ±100 for the full control effect; nearly all actives have a fitted effect of over 40% in size
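Tdp1 1 nM final; 15 min RT w/ cpd; substrate 15 nM, 5 min; beads 10 ug/ml, 10 min; AlphaScreen read. Neg ctrl: no enzyme.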
DT40 TDP1 no CPT – qHTS for Inhibitors of human tyrosyl-DNA phosphodiesterase 1 (TDP1): qHTS in cells in absence of CPT. DT40 Tdp1-/- hTDP1 cells, no CPT, ATP luminescence, 48 h. Potency, µM (doses to about 46.2 µM), for inactives: at the highest dose activity change, negative = growth inhibition, actives largely listed as inhibitors. 420,000 compounds, 15% hits; also: potency is read from the fitted curve at half-maximal effect; % is scaled to controls: 0 for no effect and ±100 for the full control effect; nearly all actives have a fitted effect of over 55% in size
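Growth of hTDP1-complemented DT40 Tdp1-knockout cells is measured by ATP luminescence after at least 48 hr compound exposure at 37 °C, with DMSO substituting for the 20 nM CPT used in the parallel screen.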
PLK1 PBD inh – PLK1 (human) polo-box domain binding inhibition; P53350; Plk1 PBD binding of FITC phosphopeptide, fluorescence polarization; Potency, µM, for inactives: max response, negative = inhibition, hits mostly inhibitors; 360,000 compounds, 2.8% hits; AID 720504; also: potency is read from the fitted curve at half-maximal effect; series mostly up to about 57 µM; % is scaled to controls: 0 for no effect and ±100 for the full control effect; nearly all actives have a fitted effect of over 65% in size
Target sequence (P53350 whole entry, looked up, the tested form may be a part): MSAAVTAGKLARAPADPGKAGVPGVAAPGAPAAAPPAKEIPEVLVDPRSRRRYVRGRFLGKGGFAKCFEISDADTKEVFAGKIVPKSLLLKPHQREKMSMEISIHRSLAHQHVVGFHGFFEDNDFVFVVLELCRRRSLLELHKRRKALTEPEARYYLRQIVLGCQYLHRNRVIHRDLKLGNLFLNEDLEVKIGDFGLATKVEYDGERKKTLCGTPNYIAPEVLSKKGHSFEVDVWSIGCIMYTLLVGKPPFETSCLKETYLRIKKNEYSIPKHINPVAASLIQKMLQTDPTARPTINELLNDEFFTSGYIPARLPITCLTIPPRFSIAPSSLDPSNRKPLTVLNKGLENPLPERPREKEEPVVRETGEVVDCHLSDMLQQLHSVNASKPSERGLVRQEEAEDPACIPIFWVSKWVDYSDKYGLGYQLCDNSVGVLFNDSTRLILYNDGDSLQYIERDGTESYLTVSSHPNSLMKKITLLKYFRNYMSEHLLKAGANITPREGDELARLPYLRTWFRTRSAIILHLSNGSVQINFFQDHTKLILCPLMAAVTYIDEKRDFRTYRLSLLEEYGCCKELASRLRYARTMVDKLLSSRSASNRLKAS
DT40 TDP1 CPT – DT40-hTDP1 cell growth loss with CPT; chicken DT40 Tdp1-/-;hTDP1 cells + 20 nM CPT, ATP luminescence, 48 h; Potency, µM (doses to about 46.2 µM), without a hit: at the top dose activity change, negative = growth inhibition, actives largely listed as inhibitors; 420,000 compounds, 12% hits; also: potency is read from the fitted curve at half-maximal effect; % is scaled to controls: 0 for no effect and ±100 for the full control effect; nearly all actives have a fitted effect of over 55% in size
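Chicken DT40 Tdp1-/- cells stably complemented with human TDP1 were seeded at 400 cells/well in medium containing 20 nM camptothecin, exposed to pin-transferred compounds, and grown at 37 °C for at least 48 hr. Viability was read as ATP luminescence.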
GCN5L2 inh-1 – inhibitors of human GCN5L2 histone acetyltransferase; Potency, µM (titrated, usually from 58.9 µM), without a hit: at the highest dose activity change, negative = inhibition, most hits filed as inhibitors; 390,000 compounds, 0.21% hits; AID 504327; GCN5L2 HAT assay, ThioGlo1 CoA-SH fluorescence; also: potency is read from the fitted curve at half-maximal effect; % is scaled to controls: 0 for no effect and ±100 for the full control effect
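Free CoA generated was detected with ThioGlo1 (50uM) fluorescence at Ex340nm/Em540nm, read immediately and after 20 min at room temperature. Enzyme, 20 nM in HEPES pH 7.5 buffer, saw compounds 15 min before adding 75uM H3(1-25) peptide and 70uM acetyl-CoA.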
VDR inh – inhibitors of human vitamin D receptor. P11473. VDR-SRC2-3 peptide fluorescence polarization, 2 h. Potency, µM, without a hit: max response, negative = inhibition, usual class: inhibitors. 400,000 compounds, 0.93% hits. AID 504847; also: potency is read from the fitted curve at half-maximal effect; % is scaled to controls: 0 for no effect and ±100 for the full control effect
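Two reagent solutions held at 4 deg C in the dark were dispensed, compounds pinned at 23 nl, and the mixture incubated 2 h at room temperature. Read-out: fluorescence polarization of VDR–SRC2-3 peptide binding.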
GCN5L2 inh-2 – confirmation of human GCN5L2 histone acetyltransferase inhibitors | 140 compounds, 70% hits | Potency, µM, usual class: inhibitors | GCN5L2 HAT, ThioGlo1 CoA fluorescence, 20 min | shares compounds with GCN5L2 inh-1 | AID 588347
USP1 UbRho – blocks human USP1/UAF1 cleavage of Ub-Rhodamine. shares compounds with VDR inh. Ub-Rhodamine cleavage, fluorescence kinetic read. Potency, µM (titrated, usually from 56.8 µM), without a hit: at the top dose activity change, negative = inhibition, usual class: inhibitors. 50 compounds, 50% hits
VDR confirm – inhibits human vitamin D receptor, primary hit validation. shares compounds with VDR inh. Potency, µM, usual class: inhibitors. AID 602199. VDR-coactivator inhibition assay, qHTS confirmation. 840 compounds, 89% hits; also: potency is read from the fitted curve at half-maximal effect
VDR FP – VDR (human) coactivator binding inhibition, fluorescein polarization. AID 602200. shares compounds with VDR inh. Potency, µM (top dose mostly 57.1 µM), for inactives: at the top dose activity change, negative = inhibition, most hits filed as inhibitors. 840 compounds, 48% hits. VDR-coactivator binding, fluorescein fluorescence polarization; also: potency is read from the fitted curve at half-maximal effect
VDR bla – inhibits human VDR in beta-lactamase reporter cells; VDR beta-lactamase reporter cells, FRET ratio; cells co-treated with VDR agonist LG190178; 840 compounds, 23% hits; shares compounds with VDR inh; Potency, µM (doses to about 46.1 µM), without a hit: top-dose activity change, negative = inhibition, actives largely listed as inhibitors; also: potency is read from the fitted curve at half-maximal effect; % is scaled to controls: 0 for no effect and ±100 for the full control effect
VDR cytotox – cytotoxic in counter-screen for VDR inhibitors. 840 compounds, 18% hits. cytotoxicity counter-screen, cell viability, qHTS. Potency, µM (top dose mostly 48.3 µM), for the others: at the top dose activity change, negative = cytotoxicity, actives largely listed as cytotoxic. AID 602204. shares compounds with VDR inh;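 also: potency is read from the fitted curve at half-maximal effect; plate controls were DMSO for no effect and high-concentration cycloheximide for full effect; nearly all actives have a fitted effect of over 75% in size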
TbPYK confirm – Trypanosoma brucei pyruvate kinase inhibition, cherry-pick confirmation | 890 compounds, 67% hits | AID 720569 | recombinant TbPYK, Kinase-Glo ATP luminescence | Potency, µM (highest dose often 76.9 µM), for the others: top-dose activity change, negative = inhibition, hits mostly inhibitors | shares compounds with PLK1 PBD inh; also: potency is read from the fitted curve at half-maximal effect; % is scaled to controls: 0 for no effect and ±100 for the full control effect; nearly all actives have a fitted effect of over 70% in size
TbPYK ADP-Glo – TbPYK inhibition, orthogonal confirmation; shares compounds with PLK1 PBD inh; Potency, µM (top dose mostly 76.9 µM), for the others: top-dose activity change, negative = inhibition, actives largely listed as inhibitors; 890 compounds, 62% hits; AID 720584; recombinant TbPYK, ADP-Glo luminescence, 60 min; also: potency is read from the fitted curve at half-maximal effect; % is scaled to controls: 0 for no effect and ±100 for the full control effect; nearly all actives have a fitted effect of over 75% in size
* hit, by the source's call; ? = inconclusive; / = no result given; [ ] = another dose, or the depositor's remark. Rows were chosen to be rich in hits. Some 18% of all compounds tested hit in one or more screens of this group. Calls follow the shape of the dose curve; as a rule, active = well fitted curve in the direction sought with a large enough effect; inconclusive = small, poorly fitted or top-dose-only effect, or another doubt; inactive = no such curve, though single readings can be large; an effect the other way counts as inactive or inconclusive.

SMILES | TDP1 block | DT40 TDP1 no CPT | PLK1 PBD inh | DT40 TDP1 CPT | GCN5L2 inh-1 | VDR inh | VDR confirm | VDR FP | VDR bla | VDR cytotox | others
COC(=O)CC(NC(=S)N1CC2C[C@@H](C1)Cn1c2cccc1=O)C(=O)OC (stereo not given in full) | / | 0% | 2% | 6% | -4% | 19% | / | / | / | /
O=C1C(c2ccccc2)=C(N2CC2)c2ccccc21 | 11% | ? | -6% | ? | -6% | 3% | / | / | / | /
O=C1C(=O)c2ccccc2-c2ccccc21 | 3% | 0.58µM* | -20% | 0.52µM* | 0% | 10µM* | 6* | 3.2µM* | 3.7µM* | 1.8µM*
Cc1ccc(C2=NCC(=O)Nc3ccc(Br)cc32)cc1 | / | ? | 2% | 0% | -10% | -9% | / | / | / | /
CCCn1c(C)cc(C=O)c1C | 4% | 26% | -11% | 7% | 0% | 5% | / | / | / | /
O=C(O)CCC(=O)NCCC1=c2ccccc2=N/C1=C\c1c(O)n(Cc2ccc(F)cc2)c(=S)[nH]c1=O | 35µM* | 0% | 1.2µM* | 49% | 18µM* | 20µM* | 6* | ? | 8% | 22% | GCN5L2 inh-2=5.1*;TbPYK confirm=4.5µM*;TbPYK ADP-Glo=14µM*
O=S(=O)(/C(=C\c1ccc(C(F)(F)F)cc1)c1nc2ccccc2[nH]1)c1ccccc1 | / | 2.1µM* | -20% | 2.1µM* | / | 14µM* | 2.7* | ? | 5.2µM* | ?
O=C1NC(=S)NC(=O)C1=Cc1ccc(OCC(=O)N2CCCC2)cc1 | -16% | 19% | 15µM* | -14% | -5% | 45µM* | 13* | 14µM* | 21% | 13%
COc1cccc(C2CC3C(=O)C=CC2N3Cc2ccccc2)c1 (stereo not given) | 8% | 16µM* | -19% | 21µM* | 1% | ? | 18* | ? | 21µM* | 17%
O=c1[nH]c(=O)n(-c2cccc3ccccc23)c(O)c1/C=N/N1CCCCCC1 | 0% | -5% | -2% | -5% | -3% | -3% | / | / | / | /
O=P(Nc1ccccc1)(Nc1ccccc1)Oc1cccc(Cl)c1 | 0% | ? | -1% | ? | -23% | -8% | / | / | / | /
COc1ccc(NC(=O)c2ccc(COCC(F)(F)C(F)F)cc2)cc1 | -5% | ? | 2% | -25% | 32% | 0% | / | / | / | /
COc1cccc(-c2nn(Cc3ccccc3)cc2C(=O)O)c1 | 0% | 2% | 4% | 15% | -4% | 9% | / | / | / | /
Oc1c(Br)c(Br)c(Br)c(Br)c1Br | 4% | ? | 27µM* | ? | 32µM* | ? | / | / | / | / | GCN5L2 inh-2=14*
CN(C)c1ccc(/C=C/[N+](=O)[O-])cc1 | 2% | 16µM* | -4% | ? | -3% | ? | ? | 86% | 0% | 5%
O=c1oc(Cl)c(Cl)c2ccccc12 | 3%[56.1 µM] | 2.9µM* | 0.34µM* | 3.3µM* | 5% | 25µM* | 5* | ? | ? | 17µM* | USP1 UbRho=7.4µM*
CN(C)c1ccccc1 | 7% | 16% | -4% | 2% | / | / | / | / | / | /
CC(=NCCC1=CCCCC1)c1c(O)[nH]c(=O)[nH]c1=O | 1% | -22% | 1% | -14% | -2% | 12% | / | / | / | /
Clc1ccc(N2CC2c2ccncc2)cc1 (stereo not given) | / | ? | -16% | ? | 1% | 6% | / | / | / | /
O=C1NC(=O)C(=Cc2ccc(-c3ccc(F)cc3O)o2)C(=O)N1 | / | ? | 1.2µM* | ? | 3% | 28µM* | / | / | / | /
S=P(c1ccccc1)(c1ccccc1)c1c[nH]c2ccccc12 | 0% | / | / | / | / | / | / | / | / | /
COc1ccc(-n2c(O)c(C=NCCN(C)C)c(=O)[nH]c2=O)cc1 | / | -1% | 1% | -23% | 1% | 5% | / | / | / | /
CN1C(=O)/C(=C/c2ccc(Cl)s2)C(=O)NC1=S | -6% | 9.2µM* | 1.5µM* | 7.3µM* | -18% | 20µM* | 6.7* | ? | ? | -11%
O=C1NC(=O)N(Cc2ccc(F)cc2)C(=O)/C1=C/c1cccs1 | -5% | 8.2µM* | 0.75µM* | 12µM* | -21% | 50µM* | 12* | ? | -12% | -38%
C=CCN1C(=O)/C(=C/c2ccc(Br)s2)C(=O)NC1=S | / | 21µM* | 1.3µM* | ? | -24% | 20µM* | 4.2* | 39% | ? | -28%
COC(=O)C1=C(c2ccc(F)cc2F)C[C@@H]2CC[C@H]1N2C | -3% | 2% | 3% | 0% | -2% | -3% | / | / | / | /
C/C(=C\c1ccc(N(C)C)cc1)[N+](=O)[O-] | 4% | 4.1µM* | ? | 4.1µM* | 3% | 20µM* | 6.7* | ? | -134% | ?
